IL1B secr inh = blocks inflammasome-driven IL-1 beta release. THP-1 LPS/ATP IL-1B secretion, AlphaLISA, 16 h; stronger effect = lower value. activity change, % at 57.5 µM. 360,000 compounds, 4.7% hits; in the data active = activity change below about -50%; inconclusive = mostly about -30% to -49%; note: % is set by controls: 0 for no effect and ±100 for the full control effect
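Secreted IL-1B measured by AlphaLISA bead assay after 16 h compound exposure of THP-1 cells; compounds (final up to 57.5 uM) added 1 h before LPS (250 ng/mL) and ATP (1.25 mM) stimulation; lower signal means less secretion.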
DT40 TDP1 no CPT = qHTS for Inhibitors of human tyrosyl-DNA phosphodiesterase 1 (TDP1): qHTS in cells in absence of CPT; 420,000 compounds, 15% hits; Potency, µM (highest dose often 46.2 µM), inactives show at the top dose activity change, negative = growth inhibition, hits mostly inhibitors; DT40 Tdp1-/- hTDP1 cells, no CPT, ATP luminescence, 48 h; note: potency is the fitted concentration of half-maximal effect; % is set by controls: 0 for no effect and ±100 for the full control effect; nearly all actives have a fitted effect of over 55% in size
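Camptothecin absent (DMSO only). Human TDP1-complemented DT40 knockout cells, 400 cells/well, 37 °C for minimum 48 hr; ATP measured via CellTiter-Glo, 30 min dark incubation, luminescence.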
MCF10A rereplic = induces DNA re-replication in MCF 10a normal breast cells; AID 624296; MCF 10A DNA re-replication, Hoechst nuclear intensity, 48 h; 350,000 compounds, 2.9% hits; Potency, µM (titrated, usually from 46.1 µM), without a hit: top-dose activity, positive = re-replication, hits mostly activators; note: potency is the fitted concentration of half-maximal effect; % of control where 0% means no effect; nearly all actives have a fitted effect of over 50% in size
BCR signal inh = blocks chronic active B-cell receptor signaling; ABC-DLBCL IkBa-CBG/CBR reporter, luminescence ratio, 4 h; Potency, µM (titrated, usually from 46.1 µM), without a hit: top-dose activity change, negative = inhibition, usual class: inhibitors; 340,000 compounds, 0.05% hits; active = well fitted inhibition curve with a large enough effect in the signal ratio, with a control signal flat, not every such curve was filed as active; inconclusive = small, poorly fitted or top-dose-only effect, or effect the other way, or a change in a side signal; the % refers to the signal ratio;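 note: potency is the fitted concentration of half-maximal effect; plate controls were basal doxycycline-induced cells for no effect and cells given 10 µM MG132 for full effect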
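Cell line TMD8 (human ABC DLBCL), stably expressing tet-inducible CBG68-IkBa fusion and CBR; IMDM/0.5% FBS; cpd up to 46 uM; dox induction, 4 h, 37C/5% CO2; dual luminescence; green/red ratio; MG132 control.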
SW480 rerep = inducers of DNA re-replication in SW480 colon cancer cells; Potency, µM (top dose mostly 46.1 µM), without a hit: top-dose re-replication activation, most hits filed as activators; SW480 DNA re-replication, Hoechst DNA content imaging, 48 h; AID 624297; 340,000 compounds, 1.8% hits; note: potency is the fitted concentration of half-maximal effect; % of control where 0% means no effect; nearly all actives have a fitted effect of over 55% in size
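Per well, 250 cells were exposed to pinned compound for 48 hr. Nuclear DNA was visualised with Hoechst (40 min, 37 C) and total object intensity recorded by fluorescence scanning.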
TDP1 cell CPT = growth inhibition of DT40 Tdp1-/-;hTDP1 cells with camptothecin (screen for TDP1 inhibitors); chicken DT40 Tdp1-/-;hTDP1 cells + 20 nM CPT, ATP luminescence, 48 h; Potency, µM (titrated, usually from 46.2 µM), inactives show at the highest dose activity change, negative = growth inhibition, actives largely listed as inhibitors; 420,000 compounds, 12% hits; AID 686979; note: potency is the fitted concentration of half-maximal effect; % is set by controls: 0 for no effect and ±100 for the full control effect; nearly all actives have a fitted effect of over 55% in size
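Chicken DT40 Tdp1-/- cells complemented with human TDP1, 400 cells/well, exposed to compounds plus 20 nM camptothecin for at least 48 h at 37 C; viability read as ATP content by CellTiter-Glo luminescence.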
* = called active by the depositor; ? = inconclusive; / = not tested or not shown; [ ] = another dose, or the depositor's remark. Only some compounds are listed: those with a hit (about 19% of all), similar ones and a draw of the others. Unless noted, calls come from the whole dose curve; as a rule, active = well fitted curve in the direction sought with a large enough effect; inconclusive = small, poorly fitted or top-dose-only effect, or another doubt; inactive = no such curve, though single readings can be large; an effect the other way counts as inactive or inconclusive.

SMILES	IL1B secr inh	DT40 TDP1 no CPT	MCF10A rereplic	BCR signal inh	SW480 rerep	TDP1 cell CPT
CC1(C)COC(/C=C/c2cccc([N+](=O)[O-])c2)=N1	-107*	12µM*	14µM*	?	?	?
O=C(NCc1ccc2c(c1)OCO2)c1ccc2c(c1)N(Cc1c(F)cccc1Cl)C(=O)c1ccccc1S2	/	-24%	/	/	/	-4%
CCOc1cc(CNCC(C)C)cc(Cl)c1OCc1ccccc1	-52*	21µM*	1%	?	23%	?
O=C1CCc2nc3ccccc3c(=O)n2N1	23	-6%	-2%	?	-8%	2%
CN(c1nc(-c2ccc(Br)cc2)cs1)C1CCS(=O)(=O)C1 (stereo not drawn)	-77*	?	22%	-7%	-4%	?
c1ccc2sc(NC3=NCN(C4CCCCC4)CN3)nc2c1	12	?	-15%	-11%	-2%	?
COc1ccc(-c2cc(C(=O)Nc3cc(S(=O)(=O)N4CCOCC4)ccc3N3CCOCC3)c3ccccc3n2)cc1	-17	-26%	2.3µM*	?	-46%	?
O=C(Cn1cc(C(=O)c2cccs2)c2ccccc21)Nc1ccc(Br)cc1	/	5.8µM*	/	/	/	?
Cc1nn2c(C)c(C(=O)NCc3ccc(OC(C)C)cc3)cnc2c1-c1ccc(F)cc1	/	0%	/	/	/	-2%
COC(=O)c1cc(NC(=O)N2c3ccccc3Sc3ccccc32)cc(C(=O)OC)c1	-7	?	0%	?	2%	?
COc1ccc(OCc2cc(C(=O)NC(C)Cc3cccnc3)no2)c(Cl)c1 (stereo not drawn)	-15	23µM*	9%	8%	8.2µM*	?
Cc1cc(C)c(-c2n[nH]c3c2C(c2ccccc2F)N(Cc2ccco2)C3=O)c(O)c1 (stereo not drawn)	/	21µM*	/	/	/	21µM*
COC(=O)C1=CN(c2ccc(OC)cc2OC)C(N)=C(C#N)C1c1cccc([N+](=O)[O-])c1 (stereo not drawn)	116	0.33µM*	/	/	/	0.37µM*
COc1ccc(Nc2cc(C(=O)NCCCN3CCN(c4ccc(OC)cc4)CC3)c3ccccc3n2)cc1	/	8.2µM*	/	?	/	8.2µM*
CC(C)N(C)CCOC(=O)C1COc2ccccc2O1 (stereo not drawn)	20	-9%	-5%	3%	-18%	-1%
Cc1ccc(-c2nn(CC(=O)NN3CCOCC3)c(=O)c3ccccc23)cc1	7	0%	-1%	?	-15%	-2%
C=C(NC(=O)C(=C)NC(=O)c1csc(C2=N[C@@H]3c4csc(n4)[C@H]4NC(=O)c5csc(n5)[C@H]([C@](C)(O)[C@@H](C)O)NC(=O)[C@H]5CSC(=N5)C(=CC)NC(=O)C([C@@H](C)O)NC(=O)c5csc(n5)[C@]3(CC2)NC(=O)[C@H](C)NC(=O)C(=C)NC(=O)[C@H](C)NC(=O)C([C@@H](C)CC)NC2C=Cc3c([C@H](C)O)cc(nc3C2O)C(=O)O[C@@H]4C)n1)C(N)=O (stereo partly drawn)	/	5.1µM*	/	/	/	7.2µM*
C[C@@H]1CCCCO[C@@H](CN(C)S(=O)(=O)c2ccc(Cl)cc2)[C@@H](C)CN([C@H](C)CO)C(=O)c2cc(N(C)C)ccc2O1	2	10%	/	/	/	10%
COc1ccc(C(=O)C2CCN(C(=S)NCCc3ccccc3)CC2)cc1	26	-22%	5%	7%	3%	-5%
C[C@H](CO)N1C[C@H](C)[C@@H](CN(C)S(=O)(=O)c2ccccc2)Oc2c(NC(=O)CCC(F)(F)F)cccc2C1=O	-3	-6%	-2%	-2%	30%[9.22 µM]	-13%
COc1ccc(C2=NS(=O)(=O)N(C)C(C(=O)Nc3ccc(C(C)=O)cc3)=C2)cc1OC	-97*	12µM*	16%	?	-15%	18µM*
CCC1COCCS(=O)(=O)N1Cc1cccc(C(F)(F)F)c1 (stereo not drawn)	14	?	-3%	-2%	-15%	?
C=CCn1c(SCC(=O)Nc2cccc(S(N)(=O)=O)c2)nc2sc(C)c(C)c2c1=O	-61*	?	15%	?	-5%	?
CCOc1ccccc1C(=O)N1CCCCC1CCN1CCOCC1 (stereo not drawn)	/	8%	/	/	/	-7%
CC1=NN(C(N)=S)C(=O)C1N=Nc1ccc(Cl)cc1 (stereo not drawn)	5	1.5µM*	9%	11%	18µM*	0.52µM*

Screens from PubChem.
